The list is not random: actives were taken first. Their share in the collection is about 21%.
Pf growth 48h: inhibits P. falciparum growth in the first generation, 48 h | Potency, µM (highest dose often 28.7 µM), for inactives: at the highest dose activity change, negative = inhibition, usual class: inhibitors | actives 5.9% (n = 310,000) | P. falciparum luciferase growth in erythrocytes, 48 h; note: potency is the fitted concentration of half-maximal effect; % is set by controls: 0 for no effect and ±100 for the full control effect
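Parasite viability was followed by luminescence of a genomically integrated firefly luciferase. Cultures held 0.1% parasitemia at 2% hematocrit (final), incubated under 5% CO2 at 37 C.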
HCV inhibitor: blocks hepatitis C virus | Huh7.5.1 HCVcc-Cre infection, luciferase reporter, 44 h | Potency, µM (series often up to 41.8 µM), for inactives: top-dose activity change, negative = inhibition, hits mostly inhibitors | actives 3.4% (n = 340,000); note: potency is the fitted concentration of half-maximal effect; % is set by controls: 0 for no effect and ±100 for the full control effect
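Reporter virus HCVcc-Cre (~0.5 moi) infects cells exposed to compound; seeding density 1,000 cells/well with 4 h settling beforehand. Luminescence, 15 sec read, taken 44 h post-infection following a 15 min RT substrate incubation.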
Pf growth 96h: P. falciparum growth inhibition at 96 hours; P. falciparum luciferase reporter growth, 96 h; Potency, µM (series often up to 28.7 µM), for the others: at the highest dose activity change, negative = inhibition, usual class: inhibitors; actives 6.9% (n = 320,000); AID 504834; note: potency is the fitted concentration of half-maximal effect; % is set by controls: 0 for no effect and ±100 for the full control effect
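Readout is luminescence from an integrated firefly luciferase in P. falciparum. Red cells, 2% hematocrit and 0.05% parasitemia final, were cultured with compound through two parasite generations (96 hours) at 37 C, 5% CO2.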
HCMV inh: inhibitors of human cytomegalovirus; HFF cells, HCMV-luciferase reporter, 72 h; stronger effect = lower value; activity change, negative = inhibition, % at 57.5 µM; actives 4.5% (n = 410,000); AID 1259415; in the data active = activity change below about -60%; inconclusive = no clear call, values can overlap the other calls; inactive = above about -39%; note: % is set by controls: 0 for no effect and ±100 for the full control effect
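HFF cells seeded 16 h at 37C, treated with compounds, infected with luciferase-reporter HCMV at MOI 1 PFU/cell; luciferase read at 72 h post infection, normalized to buffer-only and Salinomycin controls.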
Cycloheximide cs: counter-screen hit for Shiga toxin inhibitors, cycloheximide. cell reporter, cycloheximide protein synthesis inhibition counterscreen. max response, %. AID 2314. actives 12% (n = 300,000); in the data active = max response mostly above about 13%, no sharp cut-off; inactive = mostly below about 14%; note: read at 38.3 µM for the half of the compounds with a filed dose; 0% is about no effect
Shiga inhibitor: inhibitors of Shiga toxin in Vero cells; Vero cells, Shiga toxin protein synthesis inhibition reporter; actives 9.2% (n = 290,000); inhibition, % at 38.7 µM; in the data active = inhibition mostly above about 28%, no sharp cut-off; inactive = mostly below about 43%; note: 0% is about no effect
Numbers without * were called inactive; ? = inconclusive; nt = no result given; + = active, no number. Unless noted, calls come from the whole dose curve; as a rule, active = well fitted inhibition curve with a large enough effect; inconclusive = small, poorly fitted or top-dose-only effect, or another doubt; inactive = no such curve, though single readings can be large or run the other way.

SMILES	Pf growth 48h	HCV inhibitor	Pf growth 96h	HCMV inh	Cycloheximide cs	Shiga inhibitor
CN(C)CCN(C(=O)/C=C/c1cccs1)c1nc2c(F)cc(F)cc2s1	12µM*	?	?	?	-5	-8
O=C(O)CC/C(=N\NC(=O)c1ccncc1)c1ccccc1	-14%	11%	?	8	5	nt
COc1ccc(Oc2ncnc3c2oc2ccccc23)cc1	nt	nt	nt	66	nt	nt
CCCCCCOc1ccc(N2C(=O)CC(SCCN)C2=O)cc1 (centres undefined)	30%	4%	65%	42	12*	26
Cc1ccc(C(=O)Nc2cccc(-c3cnc4ccccc4n3)c2)cc1	0%	-29%	7%	3	12	-3
O=C(Nc1ccc(N2CCOCC2)cc1)c1cccnc1	145%	-5%	?	-13	28*	38*
Cc1cc(C)cc(C(=O)NCCCc2ccccc2)c1	46%	0%	0%	-30	21	11
CC1OC(CC(=O)O)CC2=C1C(=O)c1c(O)cccc1C2=O (centres undefined)	nt	0.56µM*	nt	-27	nt	nt
COc1ccccc1NC(=O)N1CCc2[nH]c3ccc(Cl)cc3c2C1	?	11µM*	?	-18	-3	12
Clc1cccc(-c2cc3nc4c(c(N5CCNCC5)n3n2)CCCC4)c1	87%	5%	-6%	nt	31*	43
CC(Oc1ccc(F)cc1)C(=O)Nc1cc(Cl)ccc1-n1cncn1 (centres undefined)	2.3µM*	?	2.6µM*	-20	nt	nt
CS(=O)(=O)N(CC(=O)N1CCc2ccccc2C1)c1ccccc1F	nt	10%	nt	16	nt	nt
O=C(Nc1ccc(N2CCOCC2)cc1)c1cc(-c2ccncc2)nc2ccccc12	?	?	?	?	-1	-19
O=C1CC2c3ccccc3C1C1C(=O)N(CCO)C(=O)C21 (centres undefined)	-10%	12%	32%	12	-2	-5
COc1ccc(/C=N/NC(=O)CSc2ccccn2)cc1OC	5%	1%	63%	50	23*	30*
COc1cccc(C(=O)CC(=O)C(=O)Nc2ccc(C)cc2Cl)c1	47%	12%	87%	-13	12*	38*
CCCCCOP(=O)(OCCCCC)C1(NS(=O)(=O)c2ccccc2)C=CC(=O)c2ccccc21 (centres undefined)	9.3µM*	-5%	7.4µM*	34	-4	-22
CN(Cc1ccon1)C(=O)CCc1nnc(CCCCc2ccccc2)o1	11%	5%	?	49	-1	-10
CCOC(=O)c1[nH]c(C)c(CN(Cc2ccco2)C(=O)C(F)(F)F)c1C	10µM*	?	1%	-21	-3	-5
CCOC(=O)C(=CN=C(N)Nc1nc2ccccc2o1)C(=O)OCC	-7%	-6%	10µM*	-3	14*	31*
COc1ccc(/C=N/Nc2nc3ccccc3s2)cc1O	284%	0%	?	-34	33	68*
CCC(C)/C(C)=N/NC(=O)CNS(=O)(=O)c1ccc([N+](=O)[O-])cc1 (centres undefined)	?	-14%	?	-31	3	-16
Cc1cc(C)c2nc(NC(=O)c3ccc([N+](=O)[O-])o3)sc2c1	?	-4%	?	?	-2	nt
COc1ccc(/C=C(\NC(=O)c2ccccc2)C(=O)NC2CCCCC2)cc1	nt	nt	nt	-11	nt	nt
Cc1csc(NC(=O)CN2C(=O)c3ccccc3S2(=O)=O)n1	16%	13%	13µM*	-2	-2	-23
SMILES	Pf growth 48h	HCV inhibitor	Pf growth 96h	HCMV inh	Cycloheximide cs	Shiga inhibitor
O=C(NCc1ccc(Cl)c(Cl)c1)c1ccco1	-10%	18%	67%	0	-2	16
CCOc1ccc(NC(=O)CN(C)C(=O)CCCc2c[nH]c3ccccc23)cc1OCC	10µM*	?	?	-38	nt	nt
Nc1cc(-c2ccc(Br)cc2)nn1Cc1ccccc1	15%	1.3µM*	13%	-77*	54*	91*
O=c1c(Cl)c(Cl)cnn1Cc1nnc(-c2ccccc2Br)o1	5%	?	-5%	-99*	29	-7
CCCc1c(C(=O)Nc2ccc(F)cc2C)cnn1-c1ccccc1	-2%	-9%	5%	29	6	-6
CCOC(=O)c1[nH]c2ccccc2c1N=CN(C)C	nt	-10%	nt	78	nt	nt
COc1cc(C(=O)OCC(=O)NCc2ccc(F)cc2)ccc1OCC(C)C	1%	nt	29%	-17	8	-6
O=C(CSc1nc(-c2ccco2)nc2cc(=O)[nH]n12)Nc1ccc(F)cc1	nt	nt	nt	-19	nt	nt
O=C(O)CN1C(=O)NC2(CCCc3ccccc32)C1=O (centres undefined)	29%	2%	24%	-11	10	15
CCc1nnc(NS(=O)(=O)c2ccc(NS(=O)(=O)c3ccc(NC(C)=O)cc3)cc2)s1	nt	nt	29%	nt	-2	-12
Cc1ccc(NC(=O)Cn2nnc(C(=O)NCc3ccco3)c2N)cc1	nt	-3%	0%	-4	2	2
Cc1sc2ncnc(NCC(O)c3ccccc3)c2c1C (centres undefined)	-17%	11µM*	4%	-74*	23*	82*
COc1ccc2c(c1)sc(=NC(=O)CS(=O)(=O)c1ccc(F)cc1)n2C	9.3µM*	?	4.1µM*	-73*	nt	nt
Clc1ccc(C2[C@H]3CN(Cc4ccc(-c5ccccc5)cc4)[C@H](c4ccccc4)C34CC2(c2cccnc2)C4)cn1 (some centres undefined)	3.3µM*	nt	2.3µM*	nt	2	3
C=CCN(CC=C)CC(O)CN(c1cc([N+](=O)[O-])ccc1OC)S(=O)(=O)c1ccccc1 (centres undefined)	?	12%	35%	-107*	3	19
CCc1ccccc1Nc1nn2c(=O)c3ccc(C(=O)NCc4cccs4)cc3nc2s1	9.3µM*	nt	8.3µM*	?	nt	nt
Cc1cccc(-c2nc3cc(NC(=O)C4CCCO4)ccc3o2)c1 (centres undefined)	123%	-21%	-1%	-31	67*	+
Cc1cnc([N+](=O)[O-])n1CCOC(=O)NC(=O)c1ccccc1	-17%	13%	?	12	-1	-1
CC1CCN(S(=O)(=O)c2ccc3c(c2)N(CC(=O)NCc2cccnc2)C(=O)CS3)CC1	-19%	10%	102%	-28	-1	16
CCN(Cc1ccccc1)C(=O)C(CC(C)C)NS(=O)(=O)c1ccc2c(c1)CCN2C(C)=O (centres undefined)	nt	nt	nt	-20	nt	nt
COc1ccc(CCN2CC(C(=O)NCc3cn(C)nc3C)CCC2=O)cc1 (centres undefined)	nt	nt	nt	-15	nt	nt
Cc1ccc(C(=O)Nc2cccc(C(=O)N/N=C/c3ccccc3F)c2)cc1	80%	-13%	?	-9	47*	72*
CSc1c(CC(=O)Nc2ccccc2)n(Cc2ccccc2)c2ccccc12	12µM*	0%	?	62	-3	-3
CCCNC(=O)c1ccc(CN2CCc3ccccc3C2)cc1	10µM*	-19%	249%	20	-2	9
COc1ccc(CNC(=O)c2ccc(NC(=O)N3CCSc4ncccc43)cc2)cc1OC	nt	nt	nt	0	nt	nt
